The target of the assay is 5-hydroxytryptamine receptor 2A (Homo sapiens) (UniProt P28223). Kind of assay: 5-hydroxytryptamine receptor 2A (HTR2A) small molecule antagonists, cell-based qHTS assay (AID 1963586). Also: nearly all actives have a fitted effect of over 45% in size. The settings on record: HTR2A-CHO cells, DOI-induced calcium flux, fluorescence; series mostly up to 61.5 µM. In a few lines: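 CHO cells stably expressing human HTR2A were plated for 18 h at 37 C, then loaded with calcium dye for 1 h. Compounds were preincubated 5 min at room temperature before DOI (4 nM solution) was added. Kinetic fluorescence was read for 3 min.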
For orientation: qHTS replaces the single test concentration by a dilution series.

Records with an inconclusive call do not appear. A call without a number means that no potency is given here. Values without a mark were called inactive. Active and inactive are the calls of the source. Calls follow the shape of the full dose curve.
Potency is read from the fitted curve at half-maximal effect.

5-hydroxytryptamine receptor 2A (Homo sapiens), sequence (P28223 whole entry, looked up): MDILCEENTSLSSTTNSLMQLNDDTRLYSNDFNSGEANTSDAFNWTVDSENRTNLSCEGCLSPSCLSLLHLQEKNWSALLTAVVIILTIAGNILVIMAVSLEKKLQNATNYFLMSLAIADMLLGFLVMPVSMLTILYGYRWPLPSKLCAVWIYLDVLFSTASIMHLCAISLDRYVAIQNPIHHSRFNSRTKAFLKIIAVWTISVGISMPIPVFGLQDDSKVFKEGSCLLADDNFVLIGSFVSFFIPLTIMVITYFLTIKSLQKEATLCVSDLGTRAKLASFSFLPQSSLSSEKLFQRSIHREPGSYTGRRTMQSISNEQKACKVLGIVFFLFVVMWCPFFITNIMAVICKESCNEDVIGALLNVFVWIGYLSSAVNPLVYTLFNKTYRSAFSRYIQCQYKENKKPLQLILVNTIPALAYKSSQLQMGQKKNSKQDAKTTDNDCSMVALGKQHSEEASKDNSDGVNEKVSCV

For the molecule `CCCCCCCCCCCCCC(=O)OCC`, the Potency result is “inactive”.

As for `BrC/C=C/CBr`, the activity, negative = inhibition was -12.9% [at 12.7 µM].

For the molecule `CN(C[C@@H](CC[N+]12CCC(C3CCCCC3)(CC1)CC2)c1ccc(Cl)c(Cl)c1)C(=O)c1cc(C(F)(F)F)cc(C(F)(F)F)c1`, the Potency result is “inactive”.

Turning to `Cc1ccc2nc(N)[nH]c(=O)c2c1Sc1ccncc1`, the Potency result was “inactive”.

Turning to `Cc1c(C)c([N+](=O)[O-])c(C(C)(C)C)c([N+](=O)[O-])c1C`, the Potency entry was “inactive”.

`C=CCNc1nc(NCC=C)nc(N2CCN(C(c3ccc(F)cc3)c3ccc(F)cc3)CC2)n1`: the Potency is 5.16 µM (active).

Take `On1nnc2ccccc21`: the Potency entry was “inactive”.

In the case of `CCCCc1ccc(N)cc1`, the Potency entry was “inactive”.

As to `Cc1ccc2c(c1[N+](=O)[O-])C(=O)c1ccccc1C2=O`, the Potency result is “inactive”.

Turning to `C/C(=N\O)c1ccc(OCC(=O)N2CCCCC2)cc1`, the Potency entry was “inactive”.

For the molecule `C/C(=C\C(C)CC(C)CC(C)C)C1CC(=O)OC1=O` (centres undefined), the Potency result is “inactive”.

Regarding `CCCCCCCCCCCCCCC1CO1` (centres undefined), the Potency result is “inactive”.

In the case of `N=c1ccn2c(n1)O[C@H]1[C@H](O)[C@@H](CO)O[C@H]12`, the Potency entry is “inactive”.

Take `CC(=O)OC(C)(C)Cc1ccccc1`: the Potency result is “inactive”.

With `CC(=O)O[C@@H]1C(=O)O[C@@H]2[C@H]1OC(=O)[C@@H]2OC(C)=O`, the Potency result was “inactive”.

As to `OC1(c2ccccc2)CCNCC1`, the Potency entry is “inactive”.

Turning to `O=C1OC(=O)c2cccc3cccc1c23`, the Potency result is “inactive”.

As for `Nc1ccc(Cl)c([N+](=O)[O-])c1`, the Potency entry is “inactive”.

Consider `Cc1nc(-c2ccc(OCC(C)C)c(C#N)c2)sc1C(=O)O`, for which the Potency entry was “inactive”.

Regarding `CCOC(=O)CS`, the Potency result was “inactive”.

`CCCCCCCC`: the Potency result is “inactive”.

On to `CC(C)(C)c1cc(CCC(=O)NN)cc(C(C)(C)C)c1O`, for which the Potency result was “inactive”.

For `O=C1OC(=O)C2CCCCC12` (centres undefined), the Potency result is “inactive”.

Regarding `[Cl][Pt-2]([Cl])([Cl])[Cl]`, the Potency entry was “inactive”.

Take `CCCOC(=O)c1ccc(C(=O)OCCC)nc1`: the Potency entry was “inactive”.

Consider `C[C@]12CCC(=O)C=C1CC[C@@H]1[C@@H]2[C@@H](O)C[C@@]2(C)[C@H]1CC[C@]2(O)C(=O)COC(=O)CCC(=O)O`, for which the Potency result was “inactive”.

In the case of `CC(=O)CC(=O)Nc1ccc(C)cc1C`, the Potency entry is “inactive”.

For the molecule `CCOc1ccc(NC(=O)OC(C)C)cc1OCC`, the Potency result was “inactive”.

For `O=C(OCC1CO1)C1CCCCC1C(=O)OCC1CO1` (centres undefined), the Potency entry is “inactive”.

`NNc1nc(-c2ccc([N+](=O)[O-])cc2)cs1`: the Potency result is “inactive”.

In the case of `C=C/C(C)=C/C/C=C(\C)CCC=C(C)C`, the Potency result was “inactive”.

Regarding `C[Si](C)(CCCN)O[Si](C)(C)CCCN`, the Potency entry was “inactive”.

`O=C1C(=O)c2ccccc2C(O)=C1C1CCC(c2ccc(Cl)cc2)CC1` (centres undefined): the Potency entry is “inactive”.

On to `Clc1ccc2n[nH]nc2c1`, for which the Potency entry was “inactive”.

For the molecule `CCOC(=O)c1cccnc1`, the Potency result is “inactive”.

As to `OCCSc1ccccc1`, the Potency result was “inactive”.

For the molecule `CCCCCC(=O)OCC`, the Potency entry is “inactive”.

Consider `O=C(CO)[C@@H](O)[C@H](O)[C@@H](O)CO`, for which the Potency result was “inactive”.

For the molecule `C=CC/C=C/C`, the Potency result was “inactive”.

`CCCCCCCC[P+](CCCCCCCC)(CCCCCCCC)CCCCCCCC`: the Potency result was “inactive”.

On to `C/C(=N\[Si](C)(C)C)O[Si](C)(C)C`, for which the Potency result is “inactive”.

For `CCCCCCC1CCCC(=O)O1` (centres undefined), the Potency result was “inactive”.

As to `CO[C@@H]1[C@H](OC(=O)/C=C/C=C/C=C/C=C/C(=O)O)CC[C@]2(CO2)[C@H]1[C@@]1(C)O[C@@H]1CC=C(C)C`, the Potency entry was “inactive”.

As to `C[Si](NC1CCCCC1)(NC1CCCCC1)NC1CCCCC1`, the Potency result is “inactive”.

The values above are taken from PubChem BioAssay (Tox21).
